# Measured values published in the supplement of paper PMC8728848.
# Many of the other results were omitted from the sample, so the strongest signals are more common in it than they were.
# B1: PX9937D-bvu-500-26-500 (Bacteroides vulgatus) (protein)
# chain: DPVSDITDLNYWKTPEQFDSFVFGLHSRFRSHSWNMFLLGEARSDVFGGIPFGGEATQGMERFPYNTLNAENPGISGFGDLYQNINQMNLFISRTLHTDVLTESARNYYLGQVYGLRAYYMYQLYRSWGDVVFTEEPSLGFEVGKLAKAATPAAEIFEQVKKDIESSLSYFGSDYTIKEKKSLWSKAATLMLKADVYLWSAHRDGGEGDARTAKNALVDIQNNISRSNLDLMDTYQGVFAYDNKGNKEIIFTIHNELFEYNLWNGNNDLFPQADYLGKFYNADGTLINTSVENNFGIMRLMVKLENFKKFLPGDTRRDVTLKDVYNKVENGKLELVGVYPHKYWGVMNGSTRVRCDDYPIYRYSDLLLMLAEAKVLLGEDPATEINRVRRRAFGDAYDASTVGFPNQEVDKRPADAVLQERLFEFMLEGKRWYDLRRFGDSYVLDYTPAEPARLLWPINQGALTNNPLLKQTVGY
# What was measured:
# Test in all cases: glycan array binding signal (z-score within array); higher = stronger binding
# Conditions in all cases: glycan notation: IUPAC condensed, linker removed
# [1] = target: Fuc(a1-2)Gal(b1-3)GlcNAc
# Summary of the method: (§1)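 The Consortium for Functional Glycomics database supplied 3228 glycan arrays, of which those lacking an available protein sequence were dropped. The binding signal, a within-array Z-score, was averaged across arrays of the same protein sequence and across linkers. Negative scores can be read as non-binding.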
# [2] = target: Fuc(a1-2)Gal(b1-3)GlcNAc(b1-3)Gal(b1-4)Glc
# Summary of the method: as §1
# [3] = target: Fuc(a1-2)Gal(b1-4)Glc
# Summary of the method: as §1
# [4] = target: Fuc(a1-2)Gal(b1-4)GlcNAc(b1-2)Man(a1-3)[Fuc(a1-2)Gal(b1-4)GlcNAc(b1-2)Man(a1-6)]Man(b1-4)GlcNAc(b1-4)[Fuc(a1-6)]GlcNAc
# Summary of the method: as §1
# [5] = target: Fuc(a1-2)Gal(b1-4)GlcNAc(b1-2)[Fuc(a1-2)Gal(b1-4)GlcNAc(b1-4)]Man(a1-3)[Fuc(a1-2)Gal(b1-4)GlcNAc(b1-2)Man(a1-6)]Man(b1-4)GlcNAc(b1-4)GlcNAc
# Summary of the method: as §1
# [6] = target: Fuc(a1-2)Gal(b1-4)GlcNAc(b1-3)[Fuc(a1-3)[Gal(b1-4)]GlcNAc(b1-6)]Gal(b1-4)Glc
# Summary of the method: as §1
# [7] = target: Fuc(a1-2)Gal(b1-4)[Fuc(a1-3)]GlcNAc(b1-2)Man(a1-3)[Fuc(a1-2)Gal(b1-4)[Fuc(a1-3)]GlcNAc(b1-2)Man(a1-6)]Man(b1-4)GlcNAc(b1-4)[Fuc(a1-6)]GlcNAc
# Summary of the method: as §1
# [8] = target: Fuc(a1-2)[Gal(a1-3)]Gal(b1-3)GlcNAc(b1-3)GalNAc
# Summary of the method: as §1
# [9] = target: Fuc(a1-2)[Gal(a1-3)]Gal(b1-4)[Fuc(a1-3)]GlcNAc
# Summary of the method: as §1
# [10] = target: Fuc(a1-2)[GalNAc(a1-4)]Gal(b1-4)GlcNAc
# Summary of the method: as §1
# [11] = target: Fuc(a1-3)[Gal(b1-4)]GlcNAc(b1-2)Man(a1-3)[Fuc(a1-3)[Gal(b1-4)]GlcNAc(b1-2)Man(a1-6)]Man(b1-4)GlcNAc(b1-4)GlcNAc
# Summary of the method: as §1
# [12] = target: Fuc(a1-3)[Gal(b1-4)]GlcNAc(b1-3)GalNAc
# Summary of the method: as §1
# [13] = target: Fuc(a1-3)[Gal3S(b1-4)]GlcNAc6S
# Summary of the method: as §1
# [14] = target: Gal(a1-3)Gal(b1-3)GlcNAc(b1-2)Man
# Summary of the method: as §1
# [15] = target: Gal(a1-3)Gal(b1-4)GlcNAc(b1-3)GalNAc
# Summary of the method: as §1
# [16] = target: Gal(a1-3)[Gal(a1-4)]Gal(b1-4)GlcNAc
# Summary of the method: as §1
# [17] = target: Gal(a1-4)Gal(b1-4)GlcNAc(b1-2)Man(a1-3)[Gal(a1-4)Gal(b1-4)GlcNAc(b1-2)Man(a1-6)]Man(b1-4)GlcNAc(b1-4)GlcNAc
# Summary of the method: as §1
# [18] = target: Gal(b1-3)Gal(b1-4)GlcNAc
# Summary of the method: as §1
# [19] = target: Gal(b1-3)GlcNAc(b1-2)Man(a1-3)[Gal(b1-3)GlcNAc(b1-2)Man(a1-6)]Man(b1-4)GlcNAc(b1-4)GlcNAc
# Summary of the method: as §1
# [20] = target: Gal(b1-3)[Fuc(a1-4)]GlcNAc(b1-3)Gal(b1-4)[Fuc(a1-3)]GlcNAc
# Summary of the method: as §1
# [21] = target: Gal(b1-4)GalNAc(b1-3)[Fuc(a1-2)]Gal(b1-4)GlcNAc
# Summary of the method: as §1
# [22] = target: Gal(b1-4)GlcNAc(b1-2)[Gal(b1-4)GlcNAc(b1-6)]Man(a1-6)[GlcNAc(b1-4)][Gal(b1-4)GlcNAc(b1-2)[Gal(b1-4)GlcNAc(b1-4)]Man(a1-3)]Man(b1-4)GlcNAc(b1-4)[Fuc(a1-6)]GlcNAc
# Summary of the method: as §1
# [23] = target: Gal(b1-4)GlcNAc(b1-3)Gal(b1-4)GlcNAc(b1-3)Gal(b1-4)GlcNAc(b1-3)Gal(b1-4)GlcNAc(b1-3)Gal(b1-4)GlcNAc(b1-3)Gal(b1-4)GlcNAc(b1-2)Man(a1-3)[Gal(b1-4)GlcNAc(b1-3)Gal(b1-4)GlcNAc(b1-3)Gal(b1-4)GlcNAc(b1-3)Gal(b1-4)GlcNAc(b1-3)Gal(b1-4)GlcNAc(b1-3)Gal(b1-4)GlcNAc(b1-2)Man(a1-6)]Man(b1-4)GlcNAc(b1-4)GlcNAc
# Summary of the method: as §1
# [24] = target: Gal3S(b1-4)[Fuc(a1-3)]Glc6S
# Summary of the method: as §1
# [25] = target: Gal3S6S(b1-4)GlcNAc6S
# Summary of the method: as §1
# [26] = target: Gal6S(b1-3)GlcNAc
# Summary of the method: as §1
# [27] = target: GalNAc(b1-3)GalNAc
# Summary of the method: as §1
binder,measurement,setting,value
B1,glycan array binding signal (z-score),[1],-0.32
same,glycan array binding signal (z-score),[2],-0.541
same,glycan array binding signal (z-score),[3],-0.401
same,glycan array binding signal (z-score),[4],2.63
same,glycan array binding signal (z-score),[5],0.277
same,glycan array binding signal (z-score),[6],-0.243
same,glycan array binding signal (z-score),[7],5.16
same,glycan array binding signal (z-score),[8],-0.226
same,glycan array binding signal (z-score),[9],-0.096
same,glycan array binding signal (z-score),[10],1.69
same,glycan array binding signal (z-score),[11],6.27
same,glycan array binding signal (z-score),[12],-0.063
same,glycan array binding signal (z-score),[13],0.002
same,glycan array binding signal (z-score),[14],4.49
same,glycan array binding signal (z-score),[15],-0.404
same,glycan array binding signal (z-score),[16],2.38
same,glycan array binding signal (z-score),[17],9.96
same,glycan array binding signal (z-score),[18],-0.412
same,glycan array binding signal (z-score),[19],4.38
same,glycan array binding signal (z-score),[20],-0.383
same,glycan array binding signal (z-score),[21],-0.3
same,glycan array binding signal (z-score),[22],5.5
same,glycan array binding signal (z-score),[23],2.58
same,glycan array binding signal (z-score),[24],0.78
same,glycan array binding signal (z-score),[25],0.182
same,glycan array binding signal (z-score),[26],1.2
same,glycan array binding signal (z-score),[27],-0.663
